MBNL1-CUG inh – qHTS Assay for Inhibitors of MBNL1-poly(CUG) RNA binding. Potency, µM (highest dose often 57.5 µM), usual class: inhibitors. 0.036% of 280,000 active. Muscleblind-like protein 1 (Homo sapiens), Q9NR56. AID 2675, 2010. TR-FRET MBNL1-His/biotin-(CUG)12 binding, 665/545 ratio; active = well fitted inhibition curve with a large enough effect in the signal ratio, with a control signal flat, not every such curve was filed as active; inconclusive = small, poorly fitted or top-dose-only effect, or effect the other way, or a change in a side signal; inactive = no such curve, though single readings can be large or run the other way; the % refers to the signal ratio
Target sequence (Q9NR56 whole entry, looked up): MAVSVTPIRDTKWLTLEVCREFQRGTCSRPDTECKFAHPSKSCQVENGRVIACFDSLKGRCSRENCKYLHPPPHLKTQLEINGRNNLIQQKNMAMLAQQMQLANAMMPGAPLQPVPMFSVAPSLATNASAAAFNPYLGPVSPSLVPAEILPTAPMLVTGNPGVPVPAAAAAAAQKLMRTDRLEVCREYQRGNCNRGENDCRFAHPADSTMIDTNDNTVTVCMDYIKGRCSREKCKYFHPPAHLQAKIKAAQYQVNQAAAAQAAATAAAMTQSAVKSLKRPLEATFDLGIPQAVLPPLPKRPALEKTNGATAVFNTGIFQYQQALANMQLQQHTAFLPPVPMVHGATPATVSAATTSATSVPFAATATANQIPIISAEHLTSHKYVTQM
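TR-FRET between His-tagged MBNL1 and biotin-(CUG)12 RNA, detected with Tb anti-His antibody (0.055 ng/ul) and streptavidin-XL665 (5 nM), 60 min at room temperature. Compounds titrated 92 nM to 58 uM; 665/545 nm ratio normalized to buffer and complex controls.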
Abeta yeast res – qHTS for compounds that reverse cellular toxicity of Amyloid beta (A-beta) peptide in yeast: Primary Screen; Potency, µM (titrated, usually from 46.1 µM), hits mostly activators; yeast expressing A-beta42, growth rescue, OD600, 48 h; response scale: 0% DMSO, 100% iron-clioquinol control; 0.063% of 410,000 active; also: nearly all actives have a fitted effect of over 55% in size
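Yeast A-beta toxicity model in growth medium with pinned compounds, 48 h at 30 C; growth read as absorbance at 600 nm. Normalized to FeCl3/clioquinol equimolar mix (positive) and DMSO (negative).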
aSyn rescue – qHTS of alpha-syn Inhibitors; AID 652106, 2013; 0.14% of 370,000 active; Yeast expressing alpha-synuclein, growth rescue, BacTiter-Glo, 24 h; Potency, µM (titrated, usually from 46.1 µM), usual class: activators; also: nearly all actives have a fitted effect of over 65% in size
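Galactose-induced alpha-syn yeast (OD600=0.02, raffinose-pregrown) + pinned cpd, 24 hr, 30 deg C; growth by BacTiter-Glo luminescence. Growth restoration scores as activation.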
TDP-43 yeast inh – qHTS of TDP-43 Inhibitors. TDP-43 expressing yeast growth rescue, BacTiter-Glo, 24 h. Potency, µM (doses to about 46.1 µM), usual class: activators. 1.8% of 410,000 active. AID 652104, 2013; also: nearly all actives have a fitted effect of over 50% in size
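Growth rescue of TDP-43-toxic yeast measured as ATP luminescence (BacTiter-Glo). Cells grown to mid-log in raffinose, induced in galactose at OD600=0.02, exposed to compound 24 hr at 30 deg C.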
Glioma ERSR ind – qHTS for Inducers of the Endoplasmic Reticulum Stress Response (ERSR) in Human Glioma: qHTS; 0.02% of 420,000 active; AID 602332, 2012; U87-MG GRP78 promoter luciferase reporter, 16 h; Potency, µM, usual class: activators; also: series mostly up to about 76 µM; nearly all actives have a fitted effect of over 35% in size
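Stably transfected U87-MG glioma cells carrying a GRP78-based luciferase sensor; 16 h compound incubation. Luminescence end-point read 10 min after Bright-Glo addition at room temperature.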
FUS yeast rescue – qHTS for Suppressors of FUS Proteinopathy: Primary screen using FUS-linked yeast assay. S. cerevisiae FUS-expressing, growth rescue, OD600, 24 h. Potency, µM (series often up to 76.6 µM), usual class: activators. 0.24% of 390,000 active; also: nearly all actives have a fitted effect of over 55% in size
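Cultures pregrown in 2.5% raffinose medium are shifted to minimal medium containing 2% galactose to express toxic FUS. Compounds are tested at several concentrations. After 24hr at 30C, growth is quantified at 600 nm absorbance.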
Numbers stand for hits; . = inactive; ? = inconclusive; / = not tested or not shown. The list is not random: actives were taken first. Their share in the collection is about 2%. Unless noted, calls follow the shape of the dose curve; as a rule, active = well fitted curve in the direction sought with a large enough effect; inconclusive = small, poorly fitted or top-dose-only effect, or another doubt; inactive = no such curve, though single readings can be large; an effect the other way counts as inactive or inconclusive.

SMILES | MBNL1-CUG inh | Abeta yeast res | aSyn rescue | TDP-43 yeast inh | Glioma ERSR ind | FUS yeast rescue
Cc1ccc(NC(=O)Nc2cccnc2)cc1Cl | . | . | . | . | . | .
Cc1cccc(-c2nnc(C3CCN(S(=O)(=O)c4cccc(Cl)c4)CC3)o2)c1 | / | . | / | 16µM | . | ?
COc1cc(-c2cc(=O)c3c(O)c(OC)c(OC)c(OC)c3o2)cc(OC)c1OC | . | . | 25µM | . | . | .
Cc1cnc(-n2ncc(C(=O)N(C)CCc3ccccn3)c2-c2cccs2)nc1-c1ccc(F)cc1 | / | / | / | / | . | /
CSc1nccc(-c2c(-c3ccc(Cl)cc3)noc2C)n1 | . | . | . | 17.8µM | . | .
CCN1CCCC1CNC(=O)c1cnn(-c2nccc(-c3cc4ccccc4o3)n2)c1C (configuration not stated) | / | / | / | / | . | /
CCn1nc(-c2ccc(C)cc2)nc2c(=O)n(C)c(=O)nc1-2 | / | / | . | / | . | /
COc1ccc(N2CCN(C(=O)CSc3nc(C)cs3)CC2)cc1 | / | . | . | . | . | .
Cc1ccccc1Sc1ncccc1[N+](=O)[O-] | / | . | . | 13µM | . | .
CNc1nc(C)c([N+](=O)[O-])c(Nc2ccc(OC)cc2)n1 | . | . | . | 13µM | . | .
O=C(c1cnn(-c2nccc(-c3ccccc3F)n2)c1C1CC1)N1CCCCC1c1cccnc1 (configuration not stated) | / | / | / | / | . | /
Cc1nc(NCc2cccc3c2OCO3)sc1-c1ccn(CC2CCCN(C)C2)n1 (configuration not stated) | / | / | / | / | . | /
CCCC(=O)Nc1nc(C)c(-c2csc(Nc3ccc(Cl)cc3)n2)s1 | . | . | . | 14µM | . | ?
COc1ccc(N=Cc2nc(-c3ccco3)oc2O)cc1 | . | . | . | 7.08µM | . | .
CCOC(=O)C1=CCN(S(=O)(=O)c2ccccc2)C1c1ccc(Cl)cc1 (configuration not stated) | / | . | . | 35µM | . | .
CCOC(=O)[C@@]12CCCC=C1N(CCc1ccc(Cl)cc1)C(=O)[C@H]2CC(=O)NCC1CCCCC1 | / | / | / | / | / | .
CCOC(=O)c1nnc(-c2cccs2)nc1Oc1ccccc1C(=O)OC | . | . | . | . | . | .
O=C(CCCc1nc2ccccc2s1)NCc1ccccc1F | . | . | . | . | . | .
CC(=O)N1c2ccccc2C(=O)C1N1CCN(c2ccc(F)cc2)CC1 (configuration not stated) | / | . | / | ? | . | .
CCOC(=O)Nc1ccc2c(c1)[C@@]1(CC(=O)N(CC(C)C)C1c1ccccc1)C(=O)N2C (some centres not stated) | / | / | / | / | / | .
Cc1ccc(CNC(=O)C2(C)CCN2C(=O)Cc2ccc(-c3ccccc3)cc2)cc1 (configuration not stated) | / | . | ? | 35µM | . | .
CNc1ncnc2c1cnn2-c1ccc(C)c(C)c1 | / | . | / | 11.2µM | . | .
COc1ccc(-c2nnc(SCC(=O)Nc3ccc(S(=O)(=O)Nc4cc(C)nc(C)n4)cc3)n2-c2ccc(OC)cc2)cc1 | / | / | / | / | / | .
O=C(O)CCC(=O)NNC(=O)CCC1CCCCC1 | . | . | . | . | . | .
C(=C\c1nccc2ccccc12)/c1ccc(N2CCOCC2)cc1 | / | / | / | / | . | /
CC(=O)N1CCc2c(sc3c2c(=O)n(Cc2ccccc2)c(=O)n3Cc2ccccc2F)C1 | / | . | / | . | . | .
CCn1c2ccccc2c2cc(NC(=O)COC(=O)c3cccc(F)c3)ccc21 | / | / | / | / | / | .
CC(=O)Nc1cccc(-c2nnc(SCC(=O)c3cc([N+](=O)[O-])ccc3Cl)o2)c1 | / | . | . | . | . | 12.6µM
